We go through 57 compounds from PubChem BioAssay AID602329 (Broad Institute, 2012).

Among all 360,000 compounds or so, about 510 (0.14%) were called active. The sample holds actives, similar compounds and a random draw of the others, so the mix is not that of the screen. A number with no mark means an inactive call.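 The calls were made as follows: active = mean normalized replicate activity at least 40 and at least half of replicates scoring 40 or more; inconclusive = only one of the two criteria met; inactive = mean below 40 and under half of replicates reaching 40.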

The experiment deals with DNA repair and recombination protein RAD54-like (Homo sapiens) (UniProt Q92698). Description: RAD54 Holliday junction migration blockers – biochemical, fluorescence, single point, primary screen (AID 602329).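 Also: 0% = median of neutral control wells and 100% = median of positive control wells; inhibitors cause a drop in the FAM fluorescence signal.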 The conditions noted are these: RAD54 Holliday junction branch migration, FAM/BHQ fluorescence; at 10.4 µM; active compounds read high.
Sequence of DNA repair and recombination protein RAD54-like (Homo sapiens) (Q92698 whole entry, looked up): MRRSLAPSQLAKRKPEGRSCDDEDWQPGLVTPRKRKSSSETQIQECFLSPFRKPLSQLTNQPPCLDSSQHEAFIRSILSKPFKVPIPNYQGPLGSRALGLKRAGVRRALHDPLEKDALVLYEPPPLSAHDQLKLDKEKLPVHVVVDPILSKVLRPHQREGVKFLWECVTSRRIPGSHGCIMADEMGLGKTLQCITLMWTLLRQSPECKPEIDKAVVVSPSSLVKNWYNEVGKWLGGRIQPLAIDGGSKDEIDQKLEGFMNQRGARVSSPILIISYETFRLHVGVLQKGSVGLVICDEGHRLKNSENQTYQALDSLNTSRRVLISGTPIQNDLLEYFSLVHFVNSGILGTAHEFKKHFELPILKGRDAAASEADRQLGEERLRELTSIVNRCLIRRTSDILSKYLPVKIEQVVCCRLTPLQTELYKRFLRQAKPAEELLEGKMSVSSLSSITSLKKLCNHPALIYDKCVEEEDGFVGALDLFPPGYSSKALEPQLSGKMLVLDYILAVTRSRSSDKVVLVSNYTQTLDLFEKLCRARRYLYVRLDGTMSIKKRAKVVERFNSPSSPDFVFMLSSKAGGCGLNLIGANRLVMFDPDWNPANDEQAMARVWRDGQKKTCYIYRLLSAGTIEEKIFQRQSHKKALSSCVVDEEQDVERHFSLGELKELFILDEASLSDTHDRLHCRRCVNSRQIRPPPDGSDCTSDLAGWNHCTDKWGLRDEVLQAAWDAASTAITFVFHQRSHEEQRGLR
`COc1ccc(C(=O)Nc2ccc3c(c2)OC[C@H](C)N(C(C)=O)C[C@@H](C)[C@H](OC)CN(C)C3=O)cc1`: the inhibition is -4.9%.

Consider `COc1cccc(NC(=O)N(C)C[C@H]2Oc3cc(/C=C/c4ccccc4)ccc3S(=O)(=O)N([C@H](C)CO)C[C@@H]2C)c1`, for which the inhibition was -2.16%.

In the case of `Cc1ccc(S(=O)(=O)Nc2ccc3c(c2)C(=O)N([C@H](C)CO)C[C@H](C)[C@H](CN(C)Cc2ccccc2)OCCCC[C@@H](C)O3)cc1`, the inhibition was 5.79%.

For the compound `CCC(=O)N(C)C[C@H]1Oc2ncc(-c3ccc(C)cc3)cc2C(=O)N([C@@H](C)CO)C[C@@H]1C`, the inhibition was 12%.

For `Clc1ccc2nc(-c3ccccc3)nc(C(Cl)Cl)c2c1`, the inhibition was -6.9%.

As to `CN1c2ccc(-c3ccc(F)cc3)cc2[C@@H]2[C@@H](CCN2S(=O)(=O)c2ccc(F)cc2)[C@@H]1CO`, the inhibition is -1.5%.

In the case of `COCC(=O)Nc1ccc2c(c1)[C@@H]1C[C@H](CC(=O)NCc3cc(F)ccc3F)O[C@@H](CO)[C@@H]1O2`, the inhibition is -1.13%.

Take `CCC(=O)N(C)C[C@@H]1Oc2cc(C#CCOC)ccc2S(=O)(=O)N([C@@H](C)CO)C[C@@H]1C`: the inhibition is -1.77%.

Regarding `Cc1noc(C)c1NC(=O)Nc1cccc2c1O[C@@H](CN(C)Cc1ccc(C(F)(F)F)cc1)[C@@H](C)CN([C@@H](C)CO)C2=O`, the inhibition was 3.12%.

With `CO[C@H]1CC[C@@H]2CCOc3c(C#N)cccc3C(=O)N(C)CCCC(=O)N(C)C[C@@H]1O2`, the inhibition was -6.75%.

Regarding `CN1C[C@@H](CO)O[C@@H](n2cnc3c(N4CCN(CCO)CC4)ncnc32)C1`, the inhibition was -0.96%.

Take `O=C(C[C@H]1CC[C@@H](NC(=O)c2ccccc2)[C@@H](CO)O1)NCc1ccncn1`: the inhibition was -7.18%.

Regarding `COc1ccc(S(=O)(=O)Nc2ccc3c(c2)CC(=O)N([C@H](C)CO)C[C@@H](C)[C@@H](CN(C)S(=O)(=O)c2ccc(F)cc2)O3)cc1`, the inhibition is -1.32%.

For `CC(C)NC(=O)N(C)C[C@@H]1Oc2ncc(-c3ccc(C(=O)N(C)C)cc3)cc2C(=O)N([C@H](C)CO)C[C@H]1C`, the inhibition is -0.445%.

On to `CNC(=O)C[C@H]1CC[C@H]2[C@@H](COc3ccc(NC(=O)c4cccc(OC)c4)cc3C(=O)N2C)O1`, for which the inhibition was 7.1%.

Turning to `CN1c2ccc(C3=CCCCC3)cc2[C@@H]2[C@@H](CCN2C(=O)Nc2cc(F)ccc2F)[C@@H]1CO`, the inhibition is 7.43%.

Turning to `C#CCOCCOCCOCCNc1nc(N2CCN(C(=O)[C@H](CCCCN)n3cc([C@@H](N)C(C)CC)nn3)CC2)nc(N2CCN(C(=O)[C@H](Cc3ccc(O)cc3)n3cc([C@@H](N)C(C)CC)nn3)CC2)n1` (some centres not stated), the inhibition is -6.01%.

For the compound `C[C@H]1CN([C@@H](C)CO)S(=O)(=O)c2ccc(-c3cccnc3)cc2O[C@H]1CN(C)C(=O)C1CCCCC1`, the inhibition is 0.93%.

`Cc1cc(Nc2cc(N3CCN(C)CC3)nc(Sc3ccc(NC(=O)C4CC4)cc3)n2)n[nH]1`: the inhibition was 17.6%.

On to `COc1ccc(S(=O)(=O)Nc2ccc3c(c2)C(=O)N([C@@H](C)CO)C[C@@H](C)[C@@H](CN(C)S(C)(=O)=O)O3)cc1`, for which the inhibition was -4.67%.

Regarding `CO[C@H]1CC[C@H]2CCOc3c(C#N)cccc3C(=O)N(C)CC3(CCCCC3)CC(=O)N(C)C[C@@H]1O2`, the inhibition was -12.8%.

Turning to `COc1ccc(CCn2c(=N)c(C(=O)NCC3CCCO3)cc3c(=O)n4cccc(C)c4nc32)cc1OC` (configuration not stated), the inhibition is 52.7% (active).

For the compound `CC(C)NC(=O)Nc1ccc2c(c1)C(=O)N(C)[C@H]1CC[C@H](CC(=O)NCc3ccc(F)cc3)O[C@H]1CO2`, the inhibition is 7.11%.

For `CCNC(=O)C[C@@H]1CC[C@@H]2[C@@H](COc3ccc(NC(=O)c4cccc(C(F)(F)F)c4)cc3C(=O)N2C)O1`, the inhibition was 7.26%.

Regarding `Cc1cccc2c1-c1sc(C(=O)NCCCN3CCc4ccccc4C3)cc1CO2`, the inhibition was 22%.

`COc1ccc(NC(=O)Nc2ccc3c(c2)C(=O)N([C@@H](C)CO)C[C@H](C)[C@@H](CN(C)Cc2ccc4c(c2)OCO4)O3)cc1`: the inhibition was 3.59%.

Consider `C[C@H]1CN([C@@H](C)CO)C(=O)Cc2cc(NS(C)(=O)=O)ccc2O[C@@H]1CN(C)S(=O)(=O)c1ccc(Cl)cc1`, for which the inhibition is 4.72%.

For the compound `O=C(CCCN1C(=O)c2cccc3cccc(c23)C1=O)N1CCN(Cc2ccc3c(c2)OCO3)CC1`, the inhibition was 8.9%.

In the case of `C#CCOCCOCCOCCNc1nc(N2CCN(C(=O)[C@H](CO)n3cc([C@@H](N)C(C)C)nn3)CC2)nc(N2CCN(C(=O)[C@H](CCC(=O)O)n3cc([C@@H](N)[C@H](C)CC)nn3)CC2)n1`, the inhibition is -7.97%.

Take `Cc1cc(C(=O)Nc2cccc3c2O[C@@H](CN(C)C(=O)Nc2ccc4c(c2)OCO4)[C@H](C)CN([C@@H](C)CO)C3=O)n(C)n1`: the inhibition is 14.9%.

For the compound `O=C(NCCCN1CCOCC1)c1cc(-c2ccccc2F)no1`, the inhibition was -15.8%.

Consider `C[C@H]1CCCCO[C@@H](CN(C)C(=O)c2ccccc2)[C@@H](C)CN([C@@H](C)CO)C(=O)c2cc(NS(=O)(=O)c3cccs3)ccc2O1`, for which the inhibition is -5.69%.

On to `CN1CCN(Cc2c(O)ccc3c2oc(=O)c2ccccc23)CC1`, for which the inhibition is 61.1% (active).

With `O=C(C[C@H]1CC[C@H]2[C@@H](COC[C@H](O)CN2C(=O)c2ccncc2)O1)NCc1cc(F)cc(F)c1`, the inhibition is 1.6%.

For `CCNC(=O)C[C@@H]1CC[C@@H]2[C@H](COC[C@H](O)CN2S(=O)(=O)c2ccc(Oc3ccccc3)cc2)O1`, the inhibition is -6.18%.

As to `CCCN(C)C[C@H]1Oc2cc(-c3ccc(C)cc3)ccc2S(=O)(=O)N([C@H](C)CO)C[C@H]1C`, the inhibition is -15%.

On to `CCN1CCN(CCNC(=O)c2ccc3c(c2)NC(=O)/C(=C\c2ccc(OC)c(OC)c2)S3)CC1`, for which the inhibition is 72.7% (active).

In the case of `COc1ccc(CN(C)C[C@@H]2Oc3ccc(NC(=O)NC(C)C)cc3C(=O)N([C@@H](C)CO)C[C@H]2C)cc1`, the inhibition is 56.8% (active).

For the compound `CN1c2ccc(C#Cc3cccnc3)cc2[C@@H]2[C@@H](CCN2S(=O)(=O)c2ccccc2)[C@H]1CO`, the inhibition was -8.94%.

As to `Cc1noc(C)c1NC(=O)Nc1ccc2c(c1)C(=O)N([C@H](C)CO)C[C@@H](C)[C@@H](CN(C)C(=O)NC(C)C)O2`, the inhibition is 8.07%.

On to `COc1ccc(S(=O)(=O)N(C)C[C@@H]2OCCCC[C@@H](C)Oc3ccc(NC(=O)CCCN(C)C)cc3C(=O)N([C@@H](C)CO)C[C@@H]2C)cc1`, for which the inhibition is -3.63%.

Take `CO[C@H]1CN(C)C(=O)c2cc(NC(=O)C3CCC3)ccc2OC[C@H](C)N(Cc2nccs2)C[C@H]1C`: the inhibition is 2.2%.

Turning to `C/C=C/c1ccc([C@@H]2[C@@H](CO)N(C(=O)CC)[C@H]2CN(C)C(=O)C2CC2)cc1`, the inhibition was -7.87%.

Consider `O=C(N[C@@H]1C=C[C@H](CC(=O)N2CCOCC2)O[C@H]1CO)c1ccccn1`, for which the inhibition is -0.273%.

For the compound `CN1c2ccc(Br)cc2[C@@H]2[C@@H](CCN2S(=O)(=O)c2ccc(F)cc2)[C@@H]1CO`, the inhibition was -1.32%.

As to `C[C@@H](NC(=O)C[C@H]1CC[C@H](NS(=O)(=O)c2cccc(F)c2)[C@H](CO)O1)c1ccccc1`, the inhibition is 0.335%.

Take `COc1ccc(NC(=O)N[C@@H]2CC[C@H](CC(=O)NC3CCC3)O[C@H]2CO)cc1`: the inhibition is 4.37%.

Turning to `C[C@@H]1CCCCO[C@@H](CN(C)C(=O)NC2CCCCC2)[C@H](C)CN([C@H](C)CO)C(=O)c2cc(NC(=O)c3ccccc3)ccc2O1`, the inhibition was -0.448%.

`COc1cccc(NC(=O)C[C@@H]2CC[C@H]3[C@@H](COc4ccc(NC(=O)C5CCOCC5)cc4C(=O)N3C)O2)c1`: the inhibition is -1.97%.

Regarding `CCN(C[C@@H]1[C@@H](c2ccccc2)[C@H](CO)N1C(C)=O)C(=O)NC(C)C`, the inhibition is -5%.

As to `CO[C@@H]1CN(C)C(=O)c2ccc(NC(=O)C3CCCC3)cc2OC[C@H](C)NC[C@@H]1C`, the inhibition is 4.25%.

Take `CCNC(=O)[C@@H]1[C@@H](CO)[C@@H]2Cn3c(ccc(C4=CCCC4)c3=O)[C@H]1N2Cc1ccccc1`: the inhibition is 2.92%.

As for `O=C(CC1CC1)Nc1ccc2c(c1)[C@@H]1C[C@@H](CC(=O)NC3CCCCC3)O[C@H](CO)[C@@H]1O2`, the inhibition was -1.82%.

For `O=S(=O)(c1ccc(F)cc1)N1CC[C@@H]2[C@@H](CO)Nc3ccc(-c4ccccc4F)cc3[C@@H]21`, the inhibition was 7.93%.

On to `C[C@@H]1CN([C@@H](C)CO)C(=O)c2cc(C#Cc3ccncc3)cnc2O[C@@H]1CN(C)C(=O)CN(C)C`, for which the inhibition was 0.163%.

As to `CC(C)NC(=O)Nc1ccc2c(c1)C(=O)N([C@H](C)CO)C[C@@H](C)[C@@H](CN(C)Cc1ccncc1)O2`, the inhibition was -0.866%.

On to `CCOCCCNC(=O)c1cc2c(=O)n3ccccc3nc2s1`, for which the inhibition is 10.2%.
